# Assay results taken from ChEMBL document CHEMBL3433997, “St. Jude Leishmania screening dataset” (2016).
# Molecular target: Solute carrier family 2, facilitated glucose transporter member 1 (Homo sapiens) (UniProt P11166)
# Test: ST_JUDE_LEISH: Cytotoxicity at 2uM final concentration against transgenic Leishmania Mexicana promastigotes LmGLUT1 that are glucose transport deficient and complemented with the human glucose transporter GLUT1. Activity is measured by DNA content using SYBR green in vitro
# Format: functional
# Sequence of Solute carrier family 2, facilitated glucose transporter member 1 (Homo sapiens) (P11166 whole entry): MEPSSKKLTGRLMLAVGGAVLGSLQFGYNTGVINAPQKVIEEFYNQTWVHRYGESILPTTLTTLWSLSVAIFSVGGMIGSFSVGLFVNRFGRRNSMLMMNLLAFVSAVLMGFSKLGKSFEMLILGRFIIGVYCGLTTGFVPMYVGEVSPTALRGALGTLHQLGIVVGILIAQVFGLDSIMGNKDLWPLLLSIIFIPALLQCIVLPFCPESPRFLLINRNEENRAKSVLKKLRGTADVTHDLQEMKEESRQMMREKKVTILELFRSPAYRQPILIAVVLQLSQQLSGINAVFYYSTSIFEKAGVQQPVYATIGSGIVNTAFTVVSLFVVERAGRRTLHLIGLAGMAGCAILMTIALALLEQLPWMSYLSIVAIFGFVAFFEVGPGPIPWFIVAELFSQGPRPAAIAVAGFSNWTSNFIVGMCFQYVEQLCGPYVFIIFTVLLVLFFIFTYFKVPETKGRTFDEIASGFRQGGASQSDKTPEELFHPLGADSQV
row,SMILES,inhibition [%]
1,CCN(C)CCCn1c(N(C)C)nc2cc(-n3cnc4cc(-c5ccc(Cl)cc5)sc4c3=O)ccc21,8.73
2,CN(C)C(CNC(=O)c1cc(-c2ccncc2)c(-c2ccc(NC(=O)Nc3cccc(F)c3)cc2)o1)c1ccccc1 (stereo not given),0.98
3,COc1cc2ncnc(Nc3ccc(OCc4ccccc4Br)c(Cl)c3)c2cc1OC,-3.06
4,COc1ccc(-c2nc3cccnc3n2CC(=O)Nc2cc(Cl)c(Cl)cc2Cl)c(OC)c1,-3.62
5,O=C(Nc1cccc(Cl)c1Cl)N1CCc2cc3nccc(N4CCN5CCC[C@H]5C4)c3cc21,-0.2
6,CCOc1ccc(C(C)NC(=O)Nc2ccccc2)cc1OCC (stereo not given),4.28
7,COc1ccc2[nH]c(C)cc(=NN=Cc3ccc(F)cc3)c2c1,4.47
8,COc1ccc(O)c(C(=O)NCCc2ccc(OC)c(-c3ccc(C(C)(C)C)cc3)c2)c1,4.08
9,COc1ccc(CCN(C)CCc2ccc(NC(=O)c3cccc4c(=O)c5ccccc5sc34)cc2)cc1,2.21
10,O=C(Nc1ccc(OC2CCN(Cc3ccc(F)cc3)C2)cc1)c1cccs1 (stereo not given),-3.81
11,CN1CCC(C(=O)Nc2cccc(-c3ccc(-c4nc5ccccc5[nH]4)cc3)c2)CC1,-0.41
12,CCOC(=O)CNC(=O)N(CCN(Cc1ccccc1)C(=O)NCC(=O)OCC)Cc1ccccc1,0.94
13,Cc1ccc([N+](=O)[O-])cc1NC(=O)N(CC(O)c1ccccc1)C1CCCCC1 (stereo not given),1.93
14,COc1cc(NC(=O)c2cccc([N+](=O)[O-])c2)cc(S(=O)(=O)c2ccc(Cl)cc2)c1,-0.46
15,CC(=O)c1sc(NC(=O)Nc2ccc(C)cc2C)nc1C,14
16,CCCCNCC(O)COc1ccccc1-c1ccc(N/N=C/c2cccc3ccccc23)nn1 (stereo not given),3.78
17,COc1ccc(NC(=O)C2c3ccccc3C(=O)N(CC(C)C)C2c2cccs2)cc1OC (stereo not given),-0.36
18,O=C(NCCc1ccccc1)[C@H](Cc1ccccc1)Nc1ccnc(NCC2CCCCC2)n1,-0.55
19,Clc1ccc2c(NCCCCCCCCNc3ccnc4cc(Cl)ccc34)ccnc2c1,2.99
20,COc1cc2nc(N3CCC(CNC(=O)c4ccc(-c5ccc(C(F)(F)F)cc5)cc4)CC3)nc(N)c2cc1OC,2.82

row,SMILES,inhibition [%]
1,O=C(Nc1ccccc1O)c1ccc(Oc2cccc(C(=O)Nc3ccccc3O)c2)cc1,3.99
2,COc1cc(Cl)c(C)cc1N(Cc1ccccc1-c1ccccc1)S(=O)(=O)c1ccc(C(F)(F)F)cc1,1.01
3,Cn1ccc(C(=O)Nc2ccc3c(c2)CN(Cc2ccc(N4CCCC4)o2)CCC3)n1,28.5
4,COc1ccc(-c2ccc(NC(=O)c3cccs3)cc2)cc1CN1CCCN(C)CC1,3.24
5,COc1ccc(NC(=O)[C@H](CC(C)C)Nc2cc(C)nc(Nc3ccccc3)n2)cc1,19.2
6,CC(CCc1ccccc1)NCC(O)c1cccc([N+](=O)[O-])c1 (stereo not given),-0.26
7,Oc1ccc(CCNCCCCCCNCCCc2ccc(Cl)cc2)cc1O,2.83
8,Cn1c(Cc2ccccc2)nnc1Sc1ccc(C#N)c([N+](=O)[O-])c1,3.85
9,CN1CCC(C(=O)Nc2cccc(-c3cccc(-c4nc5cc(F)ccc5[nH]4)c3)c2)CC1,4.7
10,Cc1ccc(Nc2nc3cc(Nc4ccnc(Nc5cccc(CS(C)(=O)=O)c5)n4)ccc3o2)cc1,4.03
11,COc1ccc2nccc(N3CCN(CCNCc4ccc5c(n4)NC(=O)CS5)CC3)c2n1,0.43
12,COc1cccc(-c2cc(C(=O)NC3CCC(N4CCC(c5ccccc5C)CC4)CC3)[nH]n2)c1 (stereo not given),6.55
13,Cc1[nH]c(C)c(-c2ccc(-c3cccc(OC(F)(F)F)c3)nc2)c(=O)c1Cl,-1.57
14,CC(=NNC(N)=O)C1=C(O)C(c2ccccc2)N(C2CCCCC2)C1=O (stereo not given),-0.44
15,O=S(=O)(Nc1cccc(CCN2CCC(N3CCCCC3)CC2)c1)c1ccc2c(c1)OCCO2,1.3
16,CCN1CCN(c2cc(C)c3cc(NC(=O)C=Cc4cccc(OC)c4OC)ccc3n2)CC1,5.91
17,COc1ccc2ncc(F)c(CCN3C4CCC3CC(NCc3ccc5c(c3)OCCO5)C4)c2n1 (stereo not given),59.9
18,Cn1cncc1C(=O)Nc1cccc(-c2ccc(-c3nc4ccccc4[nH]3)s2)c1,3.45
19,Nc1ccc2[nH]cc(C3CCN(CC4CCC(NC(=O)/C=C/c5ccccc5Cl)CC4)CC3)c2n1 (stereo not given),3.23
20,COc1ccc(-c2cccc(CNC3CCN(CC4Cn5c(=O)ccc6ccc(F)c4c65)CC3)c2)cc1 (stereo not given),10.7

# Molecular target: Hexose transporter 1 (Plasmodium falciparum) (UniProt O97467)
# Test: ST_JUDE_LEISH: Cytotoxicity at 2uM final concentration against transgenic Leishmania Mexicana promastigotes LmPfHT that are glucose transport deficient and complemented with the Plasmodium falciparum hexose transporter. Activity is measured by DNA content using SYBR green in vitro
# Format: functional
row,SMILES,inhibition [%]
1,CCN(C)CCCn1c(N(C)C)nc2cc(-n3cnc4cc(-c5ccc(Cl)cc5)sc4c3=O)ccc21,10.9
2,CN(C)C(CNC(=O)c1cc(-c2ccncc2)c(-c2ccc(NC(=O)Nc3cccc(F)c3)cc2)o1)c1ccccc1 (stereo not given),0.71
3,COc1cc2ncnc(Nc3ccc(OCc4ccccc4Br)c(Cl)c3)c2cc1OC,1.28
4,COc1ccc(-c2nc3cccnc3n2CC(=O)Nc2cc(Cl)c(Cl)cc2Cl)c(OC)c1,-1.91
5,O=C(Nc1cccc(Cl)c1Cl)N1CCc2cc3nccc(N4CCN5CCC[C@H]5C4)c3cc21,1.06
6,CCOc1ccc(C(C)NC(=O)Nc2ccccc2)cc1OCC (stereo not given),2.66
7,COc1ccc2[nH]c(C)cc(=NN=Cc3ccc(F)cc3)c2c1,5.21
8,COc1ccc(O)c(C(=O)NCCc2ccc(OC)c(-c3ccc(C(C)(C)C)cc3)c2)c1,5.01
9,COc1ccc(CCN(C)CCc2ccc(NC(=O)c3cccc4c(=O)c5ccccc5sc34)cc2)cc1,-0.35
10,O=C(Nc1ccc(OC2CCN(Cc3ccc(F)cc3)C2)cc1)c1cccs1 (stereo not given),-1.65
11,CN1CCC(C(=O)Nc2cccc(-c3ccc(-c4nc5ccccc5[nH]4)cc3)c2)CC1,1.25
12,CCOC(=O)CNC(=O)N(CCN(Cc1ccccc1)C(=O)NCC(=O)OCC)Cc1ccccc1,2.07
13,Cc1ccc([N+](=O)[O-])cc1NC(=O)N(CC(O)c1ccccc1)C1CCCCC1 (stereo not given),2.61
14,COc1cc(NC(=O)c2cccc([N+](=O)[O-])c2)cc(S(=O)(=O)c2ccc(Cl)cc2)c1,-1.02
15,CC(=O)c1sc(NC(=O)Nc2ccc(C)cc2C)nc1C,8.74
16,CCCCNCC(O)COc1ccccc1-c1ccc(N/N=C/c2cccc3ccccc23)nn1 (stereo not given),3.6
17,COc1ccc(NC(=O)C2c3ccccc3C(=O)N(CC(C)C)C2c2cccs2)cc1OC (stereo not given),0.34
18,O=C(NCCc1ccccc1)[C@H](Cc1ccccc1)Nc1ccnc(NCC2CCCCC2)n1,2.47
19,Clc1ccc2c(NCCCCCCCCNc3ccnc4cc(Cl)ccc34)ccnc2c1,1.53
20,COc1cc2nc(N3CCC(CNC(=O)c4ccc(-c5ccc(C(F)(F)F)cc5)cc4)CC3)nc(N)c2cc1OC,2.34

row,SMILES,inhibition [%]
1,O=C(Nc1ccccc1O)c1ccc(Oc2cccc(C(=O)Nc3ccccc3O)c2)cc1,4.01
2,COc1cc(Cl)c(C)cc1N(Cc1ccccc1-c1ccccc1)S(=O)(=O)c1ccc(C(F)(F)F)cc1,0.29
3,Cn1ccc(C(=O)Nc2ccc3c(c2)CN(Cc2ccc(N4CCCC4)o2)CCC3)n1,54.6
4,COc1ccc(-c2ccc(NC(=O)c3cccs3)cc2)cc1CN1CCCN(C)CC1,3.15
5,COc1ccc(NC(=O)[C@H](CC(C)C)Nc2cc(C)nc(Nc3ccccc3)n2)cc1,15.8
6,CC(CCc1ccccc1)NCC(O)c1cccc([N+](=O)[O-])c1 (stereo not given),-2.9
7,Oc1ccc(CCNCCCCCCNCCCc2ccc(Cl)cc2)cc1O,4.13
8,Cn1c(Cc2ccccc2)nnc1Sc1ccc(C#N)c([N+](=O)[O-])c1,1.84
9,CN1CCC(C(=O)Nc2cccc(-c3cccc(-c4nc5cc(F)ccc5[nH]4)c3)c2)CC1,5.02
10,Cc1ccc(Nc2nc3cc(Nc4ccnc(Nc5cccc(CS(C)(=O)=O)c5)n4)ccc3o2)cc1,2.49
11,COc1ccc2nccc(N3CCN(CCNCc4ccc5c(n4)NC(=O)CS5)CC3)c2n1,1.14
12,COc1cccc(-c2cc(C(=O)NC3CCC(N4CCC(c5ccccc5C)CC4)CC3)[nH]n2)c1 (stereo not given),14.6
13,Cc1[nH]c(C)c(-c2ccc(-c3cccc(OC(F)(F)F)c3)nc2)c(=O)c1Cl,0.86
14,CC(=NNC(N)=O)C1=C(O)C(c2ccccc2)N(C2CCCCC2)C1=O (stereo not given),-0.08
15,O=S(=O)(Nc1cccc(CCN2CCC(N3CCCCC3)CC2)c1)c1ccc2c(c1)OCCO2,4.23
16,CCN1CCN(c2cc(C)c3cc(NC(=O)C=Cc4cccc(OC)c4OC)ccc3n2)CC1,11.3
17,COc1ccc2ncc(F)c(CCN3C4CCC3CC(NCc3ccc5c(c3)OCCO5)C4)c2n1 (stereo not given),71.9
18,Cn1cncc1C(=O)Nc1cccc(-c2ccc(-c3nc4ccccc4[nH]3)s2)c1,2.88
19,Nc1ccc2[nH]cc(C3CCN(CC4CCC(NC(=O)/C=C/c5ccccc5Cl)CC4)CC3)c2n1 (stereo not given),3.23
20,COc1ccc(-c2cccc(CNC3CCN(CC4Cn5c(=O)ccc6ccc(F)c4c65)CC3)c2)cc1 (stereo not given),10
